About 8,600 (12%) of roughly 69,000 compounds showed an effect of 50% or more. The sample as a whole holds a higher share of strong results than the screen did.

For this assay, the system named is Plasmodium berghei. Kind of assay: Screen against P. berghei liver stage (PbLuc), transformed with Luciferase, at 10uM. It is filed as functional, HepG2. The settings on record: tested at 10 uM.
As for `CCn1ccnc1CN1CCCN(C(=O)c2scnc2C)CC1`, the INHIBITION worked out at 13.64%.
The figure for `Cn1c(CN2CCCC(N3CCCCCC3)C2)cc(=O)n(C)c1=O` (stereo not given) is -10.9%; for `c1ccc(OC2COC3(CCN(Cc4ccccn4)CC3)C2)cc1` (stereo not given) it is 81.2%; for `Cc1nc(COCc2cnc3n2CCN(C)C3C)cs1` (stereo not given) it is 52.3%.
With `O=C1CCCN1Cc1ncn2c1CN(C(=O)NC1CCCC1)CCC2` the figure was -56.2%; with `CN1CCCC(CNC(=O)N(C)Cc2ccc(Cl)c(F)c2)C1` (stereo not given), 31%.
With `COc1c(CNCCNC(=O)c2ccccc2F)c(C)nn1C` the figure was -7.31%.
Take `c1ccc(CN2CCCC(Cn3cncn3)C2)nc1` (stereo not given): the INHIBITION turned out to be 24%.
With `COc1cc2c(cc1OC)CN(C(=O)NCC1CCCO1)CC2` (stereo not given) the figure was 18.9%.
As to `COc1ccc(CN2CCCCC2Cn2nc(C)nc2C)cc1F` (stereo not given), the INHIBITION is recorded as -37.7%.
The figure for `CCC1=N[C@@]2(CC[C@@H]3CN(C(=O)Nc4ccccc4)C[C@@H]32)C(=O)N1C` is 26.3%; for `O=C(C1CC1)N1CCN2C[C@H](c3ccccc3)[C@@H](CO)[C@H]2C1` it is 51%; for `CC(=O)N1CCN(CC=C(C)C)CC1` it is 19.1%.
The figure for `CCOCCN1CCC(c2cncc(C)n2)CC1` is 10.155%; for `CC1CN(C)CCN1C(=O)c1cnn(-c2cccc(Cl)c2)c1` (stereo not given) it is 74.4%; for `Cc1nc(CNC(=O)c2cc(COc3cccc(F)c3)[nH]n2)n[nH]1` it is 10.1%.
Regarding `Cc1noc(C)c1CCC(=O)N1CCOCC1CCc1cnccn1` (stereo not given), the INHIBITION is given as 25.8%.
With `CCN(CC)C1COc2ccc(Br)cc2C1=O` (stereo not given) the figure was 39.7%; with `CCCC(C#N)NC(=O)c1sccc1CC` (stereo not given), 46.6%.
As for `Cc1oc(C(=O)O)cc1S(=O)(=O)Nc1ccccc1F`, the INHIBITION is 34.7%.
The figure for `CN(C)C(=O)Cc1nc(CN2CCn3c(nnc3C3CC3)C2)cs1` is 8.81%; for `O=C(c1ccco1)N1CC[C@H]2[C@H]1CCN2CC1CCOCC1` it is 25%.
With `COCc1nc(CNc2cccc(-c3ncon3)c2)cs1` the figure was -42.1%.
For the compound `CCc1nn(-c2cc(Oc3cc(C)ccc3C)ncn2)c(N)c1C#N`, the INHIBITION is listed as 57.8%.
On to `CN(C1CCN(c2ccccn2)CC1)S(=O)(=O)N1CCOCC1`, for which the INHIBITION is given as 55.4%.
The figure for `O=C(NCc1ccccc1Cn1cncn1)C1CCC1` is 11.4%; for `CC(NCc1cnc(C2CCC2)s1)c1ccc(-n2cccn2)cc1` (stereo not given) it is 59.4%; for `CC(CO)NS(=O)(=O)c1cccc(C(C)C)c1` (stereo not given) it is 26.6%.
With `COc1ccc2c(c1)OCC(Cc1ccc(N(C)C)nc1)C2` (stereo not given) the figure was 14.9%.
The figure for `CC(c1ccccc1Cl)N(C)Cc1nc2c(cnn2C)c(=O)[nH]1` (stereo not given) is 16.165%.

These data come from ChEMBL document CHEMBL4513216, “Probing the Open Global Health Chemical Diversity Library for Multistage-Active Starting Points for Next-Generation Antimalarials” (ACS Infect Dis, 2020).
